Laboratory results taken from PubChem BioAssay (NCI).
The panel holds about 83,000 compounds, 20% with a hit somewhere; the sample as a whole holds those more often.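 Assay: single dose, 48 h. Readout: percent growth (0 = no net growth; negative = cell death). Active: <10.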 Unmarked numbers belong to inactive results. Active and inactive are the calls of the source.

Key:
Assay in all cases: NCI-60 one-dose screen, 48 h (100 = growth as untreated, 0 = no growth, -100 = all killed)
Settings in all cases: 10 µM unless noted
NCI-H23 lung = tested on: NCI-H23 lung
NCI-H322M lung = tested on: NCI-H322M lung
HOP-62 NSCLC = tested on: HOP-62 NSCLC
NCI-H460 lung = tested on: NCI-H460 lung
HOP-92 NSCLC = tested on: HOP-92 NSCLC
NCI-H522 lung = tested on: NCI-H522 lung
A549/ATCC NSCLC = tested on: A549/ATCC NSCLC
786-0 renal = tested on: 786-0 renal
COLO 205 colon = tested on: COLO 205 colon
DU-145 prostate = tested on: DU-145 prostate
K-562 leukemia = tested on: K-562 leukemia
MALME-3M melanoma = tested on: MALME-3M melanoma
MDA-MB-231 breast = tested on: MDA-MB-231 breast
RXF 393 renal = tested on: RXF 393 renal
SF-268 CNS = tested on: SF-268 CNS
SF-295 CNS = tested on: SF-295 CNS
SF-539 CNS = tested on: SF-539 CNS
UACC-257 melanoma = tested on: UACC-257 melanoma
M14 melanoma = tested on: M14 melanoma
NCI-H226 lung = tested on: NCI-H226 lung

| Structure (SMILES) | growth (NCI-H23 lung) | growth (NCI-H322M lung) | growth (HOP-62 NSCLC) | growth (NCI-H460 lung) | growth (HOP-92 NSCLC) | growth (NCI-H522 lung) | growth (A549/ATCC NSCLC) | growth (786-0 renal) | growth (COLO 205 colon) | growth (DU-145 prostate) | growth (K-562 leukemia) | growth (MALME-3M melanoma) | growth (MDA-MB-231 breast) | growth (RXF 393 renal) | growth (SF-268 CNS) | growth (SF-295 CNS) | growth (SF-539 CNS) | growth (UACC-257 melanoma) | growth (M14 melanoma) | growth (NCI-H226 lung) [%] |
| --- | --- | --- | --- | --- | --- | --- | --- | --- | --- | --- | --- | --- | --- | --- | --- | --- | --- | --- | --- | --- |
| O=C(Nc1ccc(-c2nc(N3CCOCC3)c3cccn3n2)cc1)Nc1cccnc1 | 17.2% | 0.902% (active) | -3.37% (active) | 7.47% (active) | -22.5% (active) | 4.32% (active) | 0.989% (active) | -12.7% (active) | 6.07% (active) | 5.28% (active) | 15.2% | -29.9% (active) | -0.801% (active) | -30.5% (active) | 11.9% | -36.4% (active) | -39.8% (active) | -11.7% (active) | -0.739% (active) |  |
| C#Cc1cccc(Nc2ncnc3ccc(-c4cnc(N)nc4)cc23)c1 | 50% | -7.64% (active) |  | 37.8% | 15% | 10.5% | 35.9% | 36.3% | 52.6% | 18.9% | 53.2% | 9.03% (active) | 12.8% | -15.3% (active) | 32.7% | 26.2% | 32.4% | 80.7% | 36.8% |  |
| Cc1nc2sc(C(=O)Nc3cccc(Cl)c3C)c(N)c2cc1C(=O)c1ccccc1 | 34.4% | 49.8% | 21.2% | 7.35% (active) | 41.6% | 5.64% (active) | 19.9% | 32.8% | -36% (active) | 11% | 13.5% | 25% | 39% | 3.56% (active) | 29.2% | 1.83% (active) | -7.44% (active) | 63.3% | 6.11% (active) |  |
| O=C1CC(N2C(=O)/C(=C/C(Cl)=C\c3ccc([N+](=O)[O-])cc3)SC2=S)C(=O)N1c1ccc(Cl)cc1 (stereo not given) | 17.3% | 65.1% | 50.4% | 74.5% | -18.6% (active) | -26.4% (active) | 71% | -12.1% (active) | 4.01% (active) | 22.4% | 6.26% (active) | 22.9% | -3.07% (active) | -64.1% (active) | 21.8% | 40.7% | 15.9% | 57.8% | 23.9% |  |
| C#CCOc1ccc2ncnc(Nc3ccc(NC(=O)CCl)cc3)c2c1 | -39% (active) | 51.6% | 21.4% | -46.4% (active) | -7.62% (active) | -77.9% (active) | 18.7% | -65.3% (active) | -8.04% (active) | 18.1% | 0.218% (active) | -74.5% (active) | -0.398% (active) | -59.9% (active) | -7.47% (active) | 60.6% | -81.8% (active) | 38.8% | 4.03% (active) |  |
| COC(=O)c1c2c(c(C)[n+]([O-])c1C)C(=O)C=C(NCc1ccc(Br)cc1)C2=O | -44.8% (active) | -14.9% (active) |  | -53.8% (active) | -53.8% (active) | -44.8% (active) | -28.2% (active) | -8.26% (active) | -69.8% (active) | -87.7% (active) | 2.51% (active) | -97.9% (active) | -4.67% (active) | -46.1% (active) | -43.7% (active) | -97.9% (active) | -86.8% (active) | -80.6% (active) | -83.9% (active) |  |
| COc1cc2oc(-c3cccc(NC(=O)c4cccc(Br)c4)c3)cc(=O)c2c(OC)c1OC | 57.2% | 76.4% | 55.5% | 34.7% | 47.5% | 38.6% | 49.3% | 59% | 57.8% | 54.4% | 25.8% | 53% | 63.5% | 54.9% | 59.7% | 40.9% | 69% | 83.8% | 59% |  |
| Cc1nc2c(=O)[nH]c(SCC(=O)Nc3cccc(F)c3)nc2[nH]c1=O | 100% | 106% | 98.9% | 102% | 99.9% | 96.1% | 106% | 103% | 111% | 109% | 101% | 105% | 101% | 106% | 102% | 103% | 101% | 98.9% | 96.1% |  |
| C=CCn1c(SCC(=O)Nc2ccc(C(=O)/C=C/c3cc4cc(OC)ccc4nc3Cl)cc2)nnc1-c1ccc(Br)cc1 | 78% | 81.9% |  | 88.4% | 70.1% | 52.9% | 70.7% | 80.9% | 112% | 86.1% | 46.3% | 92.5% | 80.5% | 83.2% | 76% | 92.1% | 89.5% | 79.8% | 90.1% | 89.4 |
| CN1CCN(c2ccc(C(=O)Nc3cccc(C#Cc4cccc5[nH]nc(N)c45)c3)cc2C(F)(F)F)CC1 | -51.9% (active) | -24.6% (active) | -63.7% (active) | -68.4% (active) | -11.8% (active) | -59.1% (active) | -67.2% (active) | -70.4% (active) | -72.9% (active) | -20.3% (active) | -36.9% (active) | -66.3% (active) | -72.2% (active) | -25.4% (active) | -1.07% (active) | -58.5% (active) | -82.7% (active) | -67.1% (active) | -69.5% (active) |  |
| CCOC(=O)CNP(=O)(OC[C@@H](Cc1ccccc1)NC(=O)c1cc2ccccc2s1)Oc1ccccc1 (stereo not given in full) | 81.1% | 93.3% | 85.3% | 72.7% | 69.3% | 71.7% | 64.8% | 89.7% | 87.2% | 88.8% | 19.4% | 69.3% | 77% | 84.4% | 85.6% | 88.5% | 78.9% | 81.2% | 59.6% |  |
| CC[C@@H](C(=O)[C@@H](C)[C@@H](O)[C@H](C)[C@@H]1O[C@@H]([C@@H](CC)C(=O)NCCc2ccc(F)cc2)CC[C@@H]1C)C1O[C@]2(C=CC(=O)[C@]3(CC[C@@](C)([C@H]4CC[C@](O)(CC)[C@H](C)O4)O3)O2)[C@H](C)C[C@@H]1C (stereo not given in full) | 24.8% | 76.7% | 36% | 35% | -0.474% (active) | 33.3% | 20.3% | 50.3% | 29.5% | 50.5% | 17% | 36% | 13.8% | 42.7% | 24.2% | 18.4% | 47.7% | 43.5% | 25.4% |  |
| CCOC(=O)c1nc(Nc2ccc(NC(=O)Nc3ccc(F)cc3)cc2)c2ccccc2n1 |  | 97% | 97.6% | 99.1% | 106% | 98.5% | 102% | 106% | 108% | 108% | 102% | 92.6% | 95.9% | 93.2% | 98.3% | 99.8% | 99.9% | 103% | 97% | 90.4 |
